Source: PubChem BioAssay AID485346 (Sanford-Burnham Center for Chemical Genomics, 2010)
Out of some 330,000 compounds screened, about 10,000 (3%) were called active. Shown is part of a subset that was picked to be rich in actives. A number with no mark means an inactive call.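 Rule for the calls: active = inhibition of at least 50% at 8 µM in the primary screen; inactive = the rest.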

target: Protein Mdm4 (Homo sapiens) + E3 ubiquitin-protein ligase Mdm2 (Homo sapiens) (UniProt O15151+Q00987); assay: disruptors of Mdm2/MdmX RING complex – cell-based, luminescence, split luciferase, SaOS-2, uHTS, primary screen (AID 485346); settings: SaOS-2 split-luciferase Mdm2/MdmX complementation, at 8 µM, stronger effect = higher value
Sequence (O15151 whole entry, looked up): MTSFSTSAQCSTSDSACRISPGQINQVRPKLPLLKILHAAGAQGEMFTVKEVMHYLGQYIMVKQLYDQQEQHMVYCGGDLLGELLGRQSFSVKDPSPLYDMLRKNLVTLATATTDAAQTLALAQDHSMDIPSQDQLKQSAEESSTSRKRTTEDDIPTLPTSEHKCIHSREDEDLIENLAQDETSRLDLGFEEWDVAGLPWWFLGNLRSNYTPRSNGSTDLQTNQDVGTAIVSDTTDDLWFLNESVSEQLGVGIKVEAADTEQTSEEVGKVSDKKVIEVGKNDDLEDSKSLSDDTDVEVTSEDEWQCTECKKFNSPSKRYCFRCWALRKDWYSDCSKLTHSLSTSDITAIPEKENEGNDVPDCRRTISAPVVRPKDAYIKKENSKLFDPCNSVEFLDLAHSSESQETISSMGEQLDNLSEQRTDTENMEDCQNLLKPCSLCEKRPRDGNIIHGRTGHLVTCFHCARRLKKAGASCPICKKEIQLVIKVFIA
Sequence (Q00987 whole entry, looked up): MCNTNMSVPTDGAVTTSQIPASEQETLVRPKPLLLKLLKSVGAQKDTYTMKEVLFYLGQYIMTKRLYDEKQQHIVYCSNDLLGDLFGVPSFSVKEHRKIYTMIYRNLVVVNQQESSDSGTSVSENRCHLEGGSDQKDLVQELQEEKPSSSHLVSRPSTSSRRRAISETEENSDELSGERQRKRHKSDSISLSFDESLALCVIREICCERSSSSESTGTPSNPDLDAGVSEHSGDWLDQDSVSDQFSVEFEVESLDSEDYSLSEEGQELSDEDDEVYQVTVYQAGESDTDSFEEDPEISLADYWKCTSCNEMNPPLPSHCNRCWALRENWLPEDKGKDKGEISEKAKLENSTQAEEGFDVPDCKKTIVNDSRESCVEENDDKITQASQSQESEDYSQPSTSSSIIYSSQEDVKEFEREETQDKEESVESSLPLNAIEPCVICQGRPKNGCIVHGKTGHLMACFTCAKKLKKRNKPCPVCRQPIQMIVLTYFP

SMILES	inhibition
CCCCCCCCCCOC(=O)Cn1c(COc2cccc(OC)c2)[n+](C)c2ccccc21	61.7% (active)
O=C(O)CN1C(=O)CC(Cc2ccccc2)C1=O (centres undefined)	3.44%
Cn1c2c(c(=O)n(C)c1=O)C(c1cccc(F)c1)C(C#N)=C(N)O2 (centres undefined)	-0.62%
COc1ccc(N2CCN(C(=O)CN3C(=O)COc4ccccc43)CC2)cc1	-8.57%
Cc1cccn2c(=O)c3cc(C#N)c(=O)n(CCCN4CCOCC4)c3nc12	16%
O=C(COc1ccc(Cl)cc1)Nc1ccc2oc(=O)ccc2c1	-1.06%
CC1=C(C(=O)OCc2ccccc2)C(c2ccc(C(F)(F)F)cc2)NC(=O)N1CCCCCC(=O)O (centres undefined)	4.93%
O=S(=O)(c1ccccc1)N1CCC(c2ccccc2)CC1	-19.7%
COc1ccccc1CNC(=O)COC(=O)c1sc(C)nc1C	-9.07%
C=CCn1c(SCC(=O)NCCCO)nc2sc3c(c2c1=O)CCC3	0.393%
CCOc1ccc(-n2c(O)c(/C=N/c3ccnn3Cc3ccncc3)c3ccccc3c2=O)cc1	2.6%
Cc1ccccc1-c1ccc(Nc2ccc(C(=O)N3CCOCC3)cc2)nn1	0.851%
CCOc1ccc(C2c3[nH]c4ccccc4c3CCN2Cc2cccn2-c2ncccn2)cc1 (centres undefined)	76.2% (active)
CCOC(=O)C1=C(C)c2ccccc2OC1(C)C(=O)OCC (centres undefined)	11.2%
Cc1ccc(C2CC(=O)NC(SCC(=O)OCc3ccccc3)=C2C#N)o1 (centres undefined)	58.1% (active)
c1ccc(CSc2ncnc3c2sc2nc(N4CCOCC4)c4c(c23)CCCC4)cc1	2.45%
CC(=O)c1cc(NC(=O)c2ccccc2)c(=O)oc1/C=C/N(C)C	-7.04%
Clc1ccc(-c2nc3ccccn3c2CN2CCSCC2)cc1	15.3%
CCN1CCCC1CNC(=O)c1cc2c(=O)n(C)c3ccccc3c2n1C (centres undefined)	18.3%
O=[N+]([O-])c1cc(S(=O)(=O)Nc2cccc(Cl)c2)ccc1N=Nc1c(O)[nH]c2ccccc12	97.4% (active)
COc1ccc(N=Cc2c(O)[nH]c3ccccc23)cc1OC	61.3% (active)
COc1ccc(NC(=O)NC2CC3CCCC(C2)N3Cc2ccccc2)cc1 (centres undefined)	5.4%
CN(Cc1ccccc1)C(=O)c1cccc(C(=O)N(C)Cc2ccccc2)c1	-13.2%
Cc1cccc(-c2nc3ccc(C(=O)NCCN4CCN(C)CC4)cc3nc2-c2cccc(C)c2)c1	93.2% (active)

SMILES	inhibition
CC(C)Sc1nnc([C@H](Cc2ccccc2)NC(=O)OC(C)(C)C)o1	2.05%
CCCCC(=O)N1CC2(C)CN(C(=O)CCCC)CC(C)(C1)C2=O	-4.56%
COc1ccc(C(C(=O)NC2CCCCC2)N(C(=O)CCl)c2ccccc2Cl)cc1 (centres undefined)	92% (active)
CSc1nc(-c2ccccc2)nc(C(Cl)Cl)n1	101% (active)
COc1ccc(C2CC(c3ccccc3)=NN2C(=O)c2ccc(Cl)c([N+](=O)[O-])c2)cc1 (centres undefined)	88.8% (active)
O=C1CCCC2=C1C(c1ccccc1)n1c(s/c(=C/c3cccc(F)c3)c1=O)=N2 (centres undefined)	-4.28%
COc1ccc(-c2cc(C(=O)Nc3ccccc3O)c3ccccc3n2)cc1	9.09%
CN(C)CC(O)COc1ccc(C(C)(C)c2ccc(OCC(O)CN(C)C)cc2)cc1 (centres undefined)	97.5% (active)
CCCC[C@@H]1CN=C(N)N1CCCC	16.5%
Cc1nn(Cc2ccc(Cl)cc2)c(Cl)c1/C=N/NC(=O)c1cccnc1	-2.65%
O=C(CN1CCN(C2CCS(=O)(=O)C2)CC1)N1N=C(c2ccc(Cl)cc2)CC1c1ccco1 (centres undefined)	26.2%
Cc1[nH]n(-c2ccccc2)c(=O)c1/C=N/NC(=O)c1ccoc1C	37.2%
O=C(CNC(=O)C12CC3CC(CC(C3)C1)C2)OCC(=O)N1CCCCC1	19.2%
CC(C)C[C@H](CO)Nc1nc(N(C)c2cccc(Cl)c2)c2ncn(C(C)C)c2n1	22.9%
Cc1cccc(NC(=O)c2cccnc2Cl)n1	2.81%
Cc1ccc(NC(=O)CCCNC(=O)c2ccc(Cl)cc2)cc1S(=O)(=O)N1CCCCC1	14.3%
COc1ccc(CCNC(=O)C2CCCN(S(=O)(=O)c3ccc(OC)cc3)C2)cc1 (centres undefined)	31.8%
CC(C)c1ccccc1OCC(O)CN(CC(O)COc1cccc2ccccc12)C(C)C (centres undefined)	59.8% (active)
CCc1nn(-c2cc(Oc3cccc4ccccc34)nc(-c3ccccc3)n2)c(N)c1C#N	86.8% (active)
CC(C)(C)OC(=O)NCCCCCC(=O)N/N=C/c1coc2ccccc2c1=O	19.7%
COc1ccc(CC(=O)Nc2sc(Cc3ccccc3)c(C)c2C(N)=O)cc1	-12.1%
COc1ccc(S(=O)(=O)N(CC(=O)NCc2ccco2)c2ccc(F)cc2)cc1	10.5%
CC(C)(C)OC(=O)Nc1ccc([C@@H](NC(=O)OC(C)(C)C)C(=O)OC(C)(C)C)cc1	2.33%
Cc1ccc(CNC(=O)Cn2cnc3c(NCc4ccccc4)ncnc32)o1	28.2%

SMILES	inhibition
Cc1csc2ncc(C(=O)N(Cc3ccccc3)c3ccccn3)c(=O)n12	0.705%
CCN(C(=O)CN1C(=O)/C(=C/c2ccc(F)cc2)SC1=S)C1CCS(=O)(=O)C1 (centres undefined)	-3.51%
COc1ccc(C(C#N)N2N=C(C)CC2(C)C)cc1 (centres undefined)	-22.4%
COc1ccc(O)c(C(=O)c2cnc3c(c2)c(-c2ccc(F)cc2)c(C#N)c(=O)n3C)c1	12.9%
CCCCNc1c(-c2ccc(OC)c(Sc3ccc(OC)cc3)c2)nc2ccc(Cl)cn12	41.1%
Cc1cc(=O)[nH]c2nnnn12	6.21%
CC(=O)Nc1ccc(C(=O)/C=C/c2ccc[nH]2)cc1	1.87%
Cc1cccc(NC(=O)C2CCN(S(=O)(=O)c3cccc4cccnc34)CC2)c1	14%
O=C(CN1C(=O)CCS(=O)(=O)c2ccccc21)NCc1ccc(F)cc1	13.2%
COC(=O)N(NC(=O)C(O)(C(C)C)C(C)C)c1ccccc1	-17.3%
Cc1ccc(OCC(=O)Nc2ccc(NC(=O)c3cccs3)cc2)c(C)c1	13.5%
COC(=O)c1ccc(/C=N/OCC(=O)Nc2cc(F)ccc2F)cc1	-13.4%
CCOc1cc(N2CCOCC2)c(OCC)cc1NC(=O)c1cc(C)nc2ccccc12	-16.5%
CCN1C(=O)[C@H]2[C@@H](c3ccc(-c4ccc(F)cc4)cc3)N[C@@](Cc3ccccc3)(C(=O)OC)[C@H]2C1=O	48%
COCCSc1nnc(NC(=O)CCS(=O)(=O)Cc2ccccc2)s1	25.9%
COc1ccc(NC(=O)CS(=O)(=O)c2ccccc2)cc1	-16.7%
COc1ccc(S(=O)(=O)N2CCC(C(=O)N3CCc4ccccc4C3)CC2)cc1OC	-18.3%
Cc1csc(NC(=O)c2ccc(C)s2)n1	-81.3%
COc1ccc(-c2c(C)cc3oc(=O)cc(-c4ccccc4)c3c2C)cc1F	2.64%
COc1cc2[nH]c(=S)n(Cc3ccc(F)cc3)c(=O)c2cc1OC	81.3% (active)
COc1cccc(OC)c1C(=O)N1CCN(Cc2cccnc2)CC1	-4.03%
CCOC(=O)c1c(-c2ccc(C)cc2C)csc1NC(=O)CSc1nnnn1C	73.7% (active)
CC(=O)C(CC(=O)N1CCCC1)C(=O)Nc1ccc(Cl)cc1 (centres undefined)	-3.54%
Cc1ccc(NC(=O)c2cc3ccccc3o2)cc1	-218%

SMILES	inhibition
CS(=O)(=O)c1ccc2nc(NC(=O)c3ccc(N4CCCC4=O)cc3)sc2c1	56.8% (active)
CCc1cccc(NC(=O)COC(=O)c2cc(=O)c3ccccc3o2)c1	13.3%
O=C(Nc1ccc2c(c1)OCCO2)C1CCCN(c2ncccn2)C1 (centres undefined)	-64.3%
Cc1cc(N2CCCC2)ccc1NC(=O)COc1ccc(Cl)cc1	-1.43%
O=C1Nc2cc(C(=O)N3CCC(N4CCCCC4)CC3)ccc2S/C1=C\c1ccccc1	54.5% (active)
CC(C(=O)O)N1C(=O)c2cccc3cccc1c23 (centres undefined)	14.4%
CCOC(=O)CC1C(=O)NCCN1c1nc2c(C)cccn2c(=O)c1/C=C1\SC(=S)N(C(C)CC)C1=O (centres undefined)	59% (active)
Nc1ccc(C(=O)NCc2ccccc2)cc1	3.98%
Cc1ccccc1NC(=O)Nc1ccccc1N1CCCCC1	2.88%
CCOC(=O)C1=C(C)N=c2s/c(=C\C(=O)OC)c(=O)n2C1c1ccc(OC)cc1 (centres undefined)	12.2%
O=C(Cc1cccc2ccccc12)NNC(=O)Nc1ccc(Cl)cc1	-10%
O=C(NCc1cccs1)c1ccc2c(c1)ncn2C1CCCC1	-11.4%
Cc1ccc(N2C(=O)c3ccccc3C2(O)c2ncc[nH]2)cc1 (centres undefined)	11%
CCSc1nc(=S)n(CC)c(C)c1C(C)=O	14.7%
CCN(CC)S(=O)(=O)c1ccc(NC(=O)c2cccnc2Cl)c(NC(=O)c2cccnc2Cl)c1	94.7% (active)
CC(=O)Nc1ccc(/C=C/C(=O)c2ccccc2)cc1	-7.03%
Cc1ccc(CNC(=O)c2ccc(CS(=O)Cc3cccc(Cl)c3)o2)cc1 (centres undefined)	-2.29%
Cn1ccsc1=NC(=O)c1cc(S(=O)(=O)N2CCOCC2)ccc1Cl	28%
CCOC(=O)c1c(-c2ccc(C)cc2)csc1/N=C(\C)C1=C(O)c2ccccc2C1=O	63.4% (active)
CCC(C)(C)c1ccc(Oc2ccc(NC(=O)COC(=O)C3=COCCO3)cc2)cc1	0.755%
COc1ccccc1CNS(=O)(=O)c1cc(C(=O)NCc2ccccn2)c(Cl)cc1Cl	-21.7%
Cc1cc(C(=O)Cn2cnc3cc([N+](=O)[O-])ccc3c2=O)c(C)n1CC1CCCO1 (centres undefined)	-7.26%
